Whole data set: some 1,400 sequences, median “thermal melting temperature (Tm) of peptide-HLA complex” near 60, cut for the lowest 2% near 45. The full list was thinned out, with the lowest values kept by preference.
B1: unnamed (peptide)
chain: LPNGRDTPAL
B2: unnamed (peptide)
chain: SPAFSTRVL
B3: unnamed (peptide)
chain: KPFDQTTISL
B4: unnamed (peptide)
chain: RPRPGNILLQL
B5: unnamed (peptide)
chain: QPIDNVSRNLL
B6: unnamed (peptide)
chain: KVRGISEVL
B7: unnamed (peptide)
chain: QPIPFPKEAL
B8: unnamed (peptide)
chain: KPYQGNPTF
B9: unnamed (peptide)
chain: RPHAFQVIL
B10: unnamed (peptide)
chain: LPSGDRVAVSV
B11: unnamed (peptide)
chain: AANPNRFITL
B12: unnamed (peptide)
chain: TPRSPPLGL
B13: unnamed (peptide)
chain: TPINKPPVL
B14: unnamed (peptide)
chain: APRPDRLVNRL
B15: unnamed (peptide)
chain: LPHAVSSLL
B16: unnamed (peptide)
chain: LPRKPSVPW
B17: unnamed (peptide)
chain: APRQVLDLEDL
B18: unnamed (peptide)
chain: KMLTFLML
B19: unnamed (peptide)
chain: KPQTKLLIL
B20: unnamed (peptide)
chain: LPSKEHVDVI
B21: unnamed (peptide)
chain: IPFSNPRVL
B22: unnamed (peptide)
chain: LPRPWSVPPL
B23: unnamed (peptide)
chain: VPKPPSIEEF
B24: unnamed (peptide)
chain: RPAQVSQPF
B25: unnamed (peptide)
chain: IVDSARSIL
B26: unnamed (peptide)
chain: HPRKGFPGSL
B27: unnamed (peptide)
chain: APKPGGLSL
B28: unnamed (peptide)
chain: GPMNLRAAF
B29: unnamed (peptide)
chain: MPSASRVILL
B30: unnamed (peptide)
chain: APGPPGRSML
B31: unnamed (peptide)
chain: LPQLPLAAL
B32: unnamed (peptide)
chain: HPAAFPLPV
B33: unnamed (peptide)
chain: APRTVALTAL
B34: unnamed (peptide)
chain: LPQPVPLSV
B35: unnamed (peptide)
chain: IPRPDGIEW
B36: unnamed (peptide)
chain: QPHLVNIQF
B37: unnamed (peptide)
chain: RPGWLTVSL
B38: unnamed (peptide)
chain: RPAVIGDVL
B39: unnamed (peptide)
chain: HPAGPRTVF
B40: unnamed (peptide)
chain: YPTISLHAL
B41: unnamed (peptide)
chain: SPTLPAARSSL
B42: unnamed (peptide)
chain: NPKNPGLWL
B43: unnamed (peptide)
chain: TPRVPDNSL
B44: unnamed (peptide)
chain: SPDLVRVQL
B45: unnamed (peptide)
chain: RPAAGFVAGL
B46: unnamed (peptide)
chain: KPWLRALQL
B47: unnamed (peptide)
chain: MPFPNIRSAEL
B48: unnamed (peptide)
chain: TPNDRFILL
B49: unnamed (peptide)
chain: LPWASTHSL
B50: unnamed (peptide)
chain: AALPFVRQAGL
B51: unnamed (peptide)
chain: VPNQKRLTLL
B52: unnamed (peptide)
chain: KPYPIAEVEQL
B53: unnamed (peptide)
chain: FDPALLEF
B54: unnamed (peptide)
chain: YPPNPWREI
B55: unnamed (peptide)
chain: LPSWGRAEL
B56: unnamed (peptide)
chain: GPDEAKIKALL
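Note: lysates heated 10 min at 37–73 °C, complexes pulled down with pan-HLA I antibody, peptide signal by DIA-MS relative to 37 °C, Tm where half the complex is unfolded.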

Each sequence was assayed against HLA-B*07:02 (assay: thermal melting temperature (Tm) of peptide-HLA complex; higher = more thermostable pHLA complex). Details: C1R-B*07:02.
Work on B1 yielded a thermal melting temperature of 59.2 °C. B2 showed a thermal melting temperature of 60.3 °C. B3 gave a thermal melting temperature of 61.3 °C. For B4, the thermal melting temperature was 55.6 °C. With B5 the thermal melting temperature was 59.3 °C. B6 showed a thermal melting temperature of 60.5 °C. In the case of B7, the thermal melting temperature is reported as 60.7 °C. With B8 the thermal melting temperature was 57.5 °C. B9 showed a thermal melting temperature of 60.2 °C. For B10, the thermal melting temperature was 61 °C. B11 gave a thermal melting temperature of 61.1 °C. B12 was tested, and the thermal melting temperature was 62.3 °C. With B13 the thermal melting temperature was 56 °C. B14 gave a thermal melting temperature of 57.3 °C. Sequence B15 has a thermal melting temperature of 62.4 °C. In the case of B16, the thermal melting temperature is reported as 59.5 °C. With B17 the thermal melting temperature was 60.9 °C. B18 showed a thermal melting temperature of 61.7 °C. For B19, the thermal melting temperature was 60.8 °C. With B20 the thermal melting temperature was 44.8 °C. Work on B21 yielded a thermal melting temperature of 61.4 °C. B22 was tested, and the thermal melting temperature was 60 °C. B23 showed a thermal melting temperature of 62.3 °C. In the case of B24, the thermal melting temperature is reported as 60.2 °C. B25 was tested, and the thermal melting temperature was 57.8 °C. B26 gave a thermal melting temperature of 45 °C. Work on B27 yielded a thermal melting temperature of 61.7 °C. Sequence B28 has a thermal melting temperature of 62.1 °C. In the case of B29, the thermal melting temperature is reported as 62.7 °C. For B30, the thermal melting temperature was 60 °C. Work on B31 yielded a thermal melting temperature of 59 °C. Work on B32 yielded a thermal melting temperature of 57.7 °C. B33 gave a thermal melting temperature of 62.9 °C. For B34, the thermal melting temperature was 62.6 °C. B35 showed a thermal melting temperature of 58.4 °C. B36 showed a thermal melting temperature of 41.6 °C. For B37, the thermal melting temperature was 59.2 °C. In the case of B38, the thermal melting temperature is reported as 59.3 °C. Work on B39 yielded a thermal melting temperature of 59.1 °C. Sequence B40 has a thermal melting temperature of 59.8 °C. Work on B41 yielded a thermal melting temperature of 56.9 °C. With B42 the thermal melting temperature was 61 °C. B43 showed a thermal melting temperature of 60.7 °C. B44 gave a thermal melting temperature of 60.7 °C. B45 showed a thermal melting temperature of 57 °C. B46 showed a thermal melting temperature of 59.7 °C. B47 was tested, and the thermal melting temperature was 58.2 °C. B48 was tested, and the thermal melting temperature was 60.4 °C. Work on B49 yielded a thermal melting temperature of 58.1 °C. B50 was tested, and the thermal melting temperature was 42.3 °C. For B51, the thermal melting temperature was 62.4 °C. B52 gave a thermal melting temperature of 42.7 °C. B53 was tested, and the thermal melting temperature was 42.6 °C. Sequence B54 has a thermal melting temperature of 59.3 °C. With B55 the thermal melting temperature was 62.8 °C. B56 was tested, and the thermal melting temperature was 60 °C.

From the supplement of paper PMC7726561
